# Screening results (PubChem BioAssay)
# tim23-1 inh = growth inhibitors of tim23-1 mutant yeast; S. cerevisiae tim23-1 growth, BacTiter-Glo luminescence, 24 h; inhibition, % at 20 µM; hit rate 1.3% among 330,000;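 active = growth inhibition of the mutant yeast at or above 50%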;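 also: temperature-sensitive mutant grown at 25 °C; plate controls were DMSO-treated mutant yeast for no effect and medium wells lacking yeast for full effect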
# TIM10 inh = inhibits growth of TIM10 yeast strain; S. cerevisiae TIM10 strain growth, BacTiter-Glo luminescence, 24 h; inhibition, % at 10 µM; hit rate 1.4% among 330,000;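 active = inhibition of 40% or more at the single tested concentration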;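 also: wild-type TIM10 isogenic control strain grown at permissive 25 °C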
# tim10-1 inh = inhibits growth of tim10-1 mutant yeast | inhibition, % at 20 µM | S. cerevisiae tim10-1 ts strain growth, BacTiter-Glo, 24 h | AID 463190 | hit rate 2.2% among 330,000;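 active = inhibition of at least 40%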;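 also: mutant grown at 25 °C; 0% = DMSO wells with yeast and 100% = wells holding no yeast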
# PfHsp90 set2 = inhibits growth of yeast expressing Plasmodium falciparum Hsp90 | S. cerevisiae expressing PfHsp90, BacTiter-Glo ATP, 48 h; yeast lacking PDR1 and PDR3 efflux regulators | hit rate 0.32% among 310,000 | inhibition, % at 9.4 µM;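 active = every replicate shows inhibition above about 80%, whatever the replicate mean, limit read from the data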;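 also: 0% = DMSO neutral controls and 100% = 20 µM radicicol positive controls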
# SUMO Mot1 rescue = blocks SUMOylation pathway, rescuing yeast Mot1-301 growth; growth rescue, % at 18.8 µM; S. cerevisiae Mot1-301 growth rescue, ATP luminescence, 38.5C; percent above DMSO median, 100 means doubled; hit rate 1% among 320,000; AID 2716;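 active = every valid replicate shows activation above 250% relative to neutral control wells; inactive = the rest, any valid replicate at or below 250%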;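 also: OY570 slx delta 5 strain wells were the positive control but not used for scaling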
# tim23-1 conf = confirmation of tim23-1 mutant yeast growth inhibitors | hit rate 83% among 4,400 | shares compounds with tim23-1 inh | inhibition, % at 20 µM | S. cerevisiae tim23-1 growth, BacTiter-Glo luminescence, 24 h;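 active = inhibition above about 39% in either of two replicate wells at 20 µM, limit read from the data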;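 also: temperature-sensitive tim23-1 mutant grown at 25 °C; 0% = DMSO wells with yeast and 100% = medium wells without yeast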
# An asterisk follows results filed as active; nt = not tested or not shown. Hits are enriched below; roughly 4.4% of the tested compounds scored in any of these assays.
SMILES,tim23-1 inh,TIM10 inh,tim10-1 inh,PfHsp90 set2,SUMO Mot1 rescue,tim23-1 conf
CC(C)C(=O)Nc1nnc(S(=O)(=O)N(C)c2ccc(Cl)cc2)s1,4,6,9,-4,-8,nt
NNc1ccc2c(C(F)(F)F)cc(C(F)(F)F)nc2n1,24,18,25,-30,1,nt
COc1ccc(C(C(=O)NC(C)(C)C)N(C(=O)CCC(=O)Nc2ccccn2)C2CCCCC2)cc1 (stereo unspecified),10,-12,9,-32,-27,nt
CC(=O)Oc1c(S(=O)(=O)c2ccc(C)cc2)c(C)nn1C(C)(C)C,52*,23,34,-32,0,39
Nc1nc(-c2ccc(Oc3ccccc3)cc2)cs1,57*,7,11,-108,-35,48*
CC(C)c1ccc(OC(=O)c2ccc3c(=O)n4c(nc3c2)CCC4)cc1,-1,6,17,nt,12,nt
O=C(NC(=S)NCc1ccccc1)c1ccc2c(c1)OCO2,50*,11,14,-6,11,43*
CCN1C(=O)c2cccc3c(S(=O)(=O)N(C(=O)c4ccncc4)c4ccc(OC)cc4)ccc1c23,52*,9,24,-64,9,30
Cc1ccccc1-c1nn2c(-c3ccccc3)nnc2s1,53*,18,38,-18,8,51*
Cc1cccc(-n2c(SCC(N)=O)nc3c(c2=O)C2(CCCC2)Cc2ccccc2-3)c1,54*,38,25,-4,6,47*
Cc1cccc(Nc2nc(N)c([N+](=O)[O-])c(N3CC(C)OC(C)C3)n2)c1 (stereo unspecified),30,24,8,-2,-4,nt
Cc1ccccc1[C@@]1(C)ON(c2ccccc2C(F)(F)F)C1=O,56*,33,9,1,-5,46*
Cc1nc(-c2ccc(NC(=O)c3ccc(Br)o3)cc2)cs1,62*,9,5,24,-32,56*
N#C/C(=C\c1ccc(OCc2ccccc2)cc1)C(N)=O,63*,6,34,9,-9,52*
Brc1cccc(C2Nc3cccc4cccc(c34)N2)c1,31,19,24,19,-7,nt
COCCn1c(=NC(=O)CSCC(=O)N2CCOCC2)sc2ccccc21,0,2,-11,17,6,nt
O=C(CN1C(=O)NC2(CCc3ccccc32)C1=O)c1ccc(F)c(F)c1 (stereo unspecified),6,0,5,11,-21,nt
CC(C)(C)c1ccc(/C=C(\C#N)C(=O)Nc2ccccn2)cc1,55*,38,29,14,570,61*
CCCN1C(=O)C(=O)c2cc(Cl)ccc21,61*,14,13,11,14,40*
CCC(C)n1c(=O)c(C(=O)Nc2ccccc2S(N)(=O)=O)c(O)c2ccccc21 (stereo unspecified),54*,38,33,-12,15,35
O=C(CCl)Nc1cccc(Oc2ccccc2)c1,52*,14,14,-11,69,33
COc1cccc(N=Nc2ccc(O)c3ncccc23)c1,62*,38,-23,102*,-27,56*
O=C(NC(=S)NCc1ccccc1)c1ccc(Br)o1,61*,9,29,11,-6,26
CCOC(=O)c1c(NC(=O)c2cc(C)on2)c2cc([N+](=O)[O-])ccc2n1C,6,1,-5,nt,21,nt
Cc1ccc(C)c(-c2csc(N/N=C/c3ccco3)n2)c1,56*,18,30,15,6,39*
SMILES,tim23-1 inh,TIM10 inh,tim10-1 inh,PfHsp90 set2,SUMO Mot1 rescue,tim23-1 conf
Cc1cc(NCc2ccccn2)n2nc(C)c(-c3ccc(Cl)cc3)c2n1,17,27,18,2,-36,nt
O=C(N/N=C/C(Br)=C\c1ccccc1)c1ccco1,66*,-15,-88,13,182,45*
Cc1c(N2C(=O)/C(=C\c3ccccc3O)SC2=S)c(=O)n(-c2ccccc2)n1C,67*,32,24,-29,-6,63*
c1ccc2[nH]c(-c3ccc4c(c3)OCO4)nc2c1,77*,13,26,nt,1,59*
Oc1ccc(Br)cc1C=Nc1ccc2c3c(cccc13)CC2,64*,21,21,32,-26,60*
O=C(NC(=S)Nc1ccc(F)c(Cl)c1)C1CC1,54*,7,29,-22,20,33
COc1ccccc1N1CCN(C(=O)c2cc(C(=O)N3CCN(c4ccccc4OC)CC3)cc([N+](=O)[O-])c2)CC1,-2,-2,-14,13,6,nt
COc1cccc(C2=NOC(C(=O)N3CCN(Cc4ccccc4)CC3)C2)c1OC (stereo unspecified),8,13,7,7,-4,nt
O=C(NCc1ccc2c(c1)OCO2)Nc1cccc(Cl)c1,53*,28,2,-7,-13,64*
COc1ccc(OC)c(-c2csc(NC(=O)Cc3ccc(F)cc3)n2)c1,55*,17,25,-13,107,43*
Oc1cccc(Nc2nc(O)c(/C=C3\C=Nc4ccccc43)s2)c1,-7,18,-1,-18,120,nt
O=C(NC1CCN(C(=O)c2cccc([N+](=O)[O-])c2)CC1)c1ccccc1,8,-3,27,-17,5,nt
CCOc1ccc(NC(=O)CN(C)C(=O)c2cccnc2SC)cc1OCC,-9,-6,-18,-16,-12,nt
Cc1ccc(-c2nnc(N3CCC(C)CC3)c3ccccc23)cc1,53*,14,-25,7,nt,69*
Cc1ccc(-c2[nH]ncc2C(=O)c2cccc(F)c2)c(O)c1,30,5,33,0,-25,nt
COc1ccccc1CCN=C(N)NS(=O)(=O)c1ccc(C)c(C)c1,6,1,2,-27,46,nt
COc1ccc(N=c2cc(-c3ccc(OC)cc3)oc3ccccc23)cc1,51*,30,27,-25,155,39*
Cc1ccc(CSc2nnc(-c3cccc(S(=O)(=O)N4CCOCC4)c3)n2C2CCCC2)cc1,52*,17,15,-1,48,43*
COCC(=O)N1CCC2CC1c1cc(Cl)ccc12 (stereo unspecified),nt,nt,nt,13,nt,nt
C(=N\N1CCN(C2c3ccccc3-c3ccccc32)CC1)/c1ccccn1,54*,36,24,-1,-5,32
C=CCC[C@H](Cc1ccc(F)cc1)C(=O)OC[C@@H](Cc1c[nH]c2ccccc12)NC(=O)[C@@H](CC=C)CC(=O)N[C@H](CO)Cc1ccccc1,17,-1,3,7,-8,nt
OC(Cn1cncn1)c1ccc(Cl)cc1 (stereo unspecified),-5,1,17,-14,-14,nt
O=C(NCC(c1ccco1)N1CCc2ccccc21)c1cccc([N+](=O)[O-])c1 (stereo unspecified),22,18,27,-27,42,nt
COc1cccc(Nc2nc3ccccc3n3cnnc23)c1,15,-3,17,-13,2,nt
COc1ccc(CCc2nnc(CCC(=O)NCC3CCCO3)o2)cc1 (stereo unspecified),8,-1,-11,26,0,nt
Brc1ccc(OCc2nc(-c3ccccn3)n[nH]2)cc1,52*,6,19,-25,10,53*
